Assay [1] in a line: antimalarial activity against Dd2 strain (AID 2302;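 active means growth inhibition above 50% at the single 2 µM test dose, taken to imply half-maximal potency below 2 µM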;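 further: 0% = DMSO untreated growth and 100% = chloroquine plus artemisinin killed control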). The following applies: P. falciparum Dd2 in RBCs, LDH growth readout, 72 h; at 2 µM; active compounds read high.
Assay [2] in a line: human hepatoma cell viability loss – ATP luminescence, cytotoxicity control for P. falciparum antimalarial project, primary screen (AID 2303;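 active means inhibition above 50%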;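 further: 0% = DMSO wells and 100% = digitonin-killed cells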). The following applies: HepG2 viability, 24-48 h, at 10 µM, active compounds read high.
Assay [3] deals with L-lactate dehydrogenase (Plasmodium falciparum (isolate CDC / Honduras)) (UniProt Q27743). Description: PfLDH activity inhibition – cell lysate, 3D7 strain, counter-screen for P. falciparum growth inhibition project (AID 2304).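 Further: 0% = vehicle and 100% = reference inhibitor.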 As to conditions: P. falciparum 3D7 crude extract, LDH APAD/NBT absorbance; at 2 µM; active compounds read high. (Counterscreens check selectivity or assay interference.)

Assay [4] can be described thus: inhibition of 3D7 malaria parasite growth – strain 3D7 (AID 2306).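 Further: 0% = DMSO wells and 100% = chloroquine plus artemisinin control wells.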 The following applies: P. falciparum 3D7 erythrocytic growth, LDH absorbance, 72 h; at 2 µM; active compounds read high.
For assay [5], the target named is Calcium-dependent protein kinase 1 (Plasmodium falciparum (isolate 3D7)) (UniProt P62344). Description: PfCDPK1 kinase inhibitors, biochemical, TCAMS library (AID 1159585; cut-off not given, nearly all actives have IC50 up to about 0.98 µM;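 further: inhibitors leave more ATP so luminescence rises with inhibition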). As to conditions: recombinant PfCDPK1, Kinase-Glo ATP depletion luminescence. (Kinase-Glo reads ATP consumption through a luciferase reaction.)
Assay [6] deals with Plasmodium falciparum protein kinase 6 (PK6, PF3D7_1337100) (UniProt Q8IDW1). The assay can be described thus: PfPK6 kinase inhibitors, biochemical, TCAMS library (AID 1159586). As to conditions: recombinant PfPK6, Kinase-Glo ATP depletion luminescence.
Assay [7] concerns the target Protein kinase 7 (PK7), Plasmodium falciparum 3D7 (PF3D7_0213400) (UniProt Q7YTF7). Description: inhibition of Plasmodium PK7 catalytic activity – biochemical, TCAMS antimalarial set, Kinase-Glo luminescence (AID 1159587). As to conditions: recombinant PfPK7, Kinase-Glo ATP depletion luminescence.
Assay [8] has as its target Calcium-dependent protein kinase 4 (Plasmodium falciparum (isolate 3D7)) (UniProt Q8IBS5). Description: PfCDPK4 kinase inhibitors, biochemical, TCAMS library (AID 1159588; cut-off not given, nearly all actives have IC50 up to about 0.91 µM). The following applies: recombinant PfCDPK4, Kinase-Glo ATP depletion luminescence.

For 20 molecules, growth inhibition, inhibition and outcome results are on record in PubChem BioAssay.

Unmarked numbers belong to inactive results. For some of these results: Entries with a potency or affinity are not part of this list. Calls of active or inactive are those of the source. Unless noted, how the calls were made is not given here.

Chain of Calcium-dependent protein kinase 4 (Plasmodium falciparum (isolate 3D7)) (Q8IBS5 whole entry, looked up): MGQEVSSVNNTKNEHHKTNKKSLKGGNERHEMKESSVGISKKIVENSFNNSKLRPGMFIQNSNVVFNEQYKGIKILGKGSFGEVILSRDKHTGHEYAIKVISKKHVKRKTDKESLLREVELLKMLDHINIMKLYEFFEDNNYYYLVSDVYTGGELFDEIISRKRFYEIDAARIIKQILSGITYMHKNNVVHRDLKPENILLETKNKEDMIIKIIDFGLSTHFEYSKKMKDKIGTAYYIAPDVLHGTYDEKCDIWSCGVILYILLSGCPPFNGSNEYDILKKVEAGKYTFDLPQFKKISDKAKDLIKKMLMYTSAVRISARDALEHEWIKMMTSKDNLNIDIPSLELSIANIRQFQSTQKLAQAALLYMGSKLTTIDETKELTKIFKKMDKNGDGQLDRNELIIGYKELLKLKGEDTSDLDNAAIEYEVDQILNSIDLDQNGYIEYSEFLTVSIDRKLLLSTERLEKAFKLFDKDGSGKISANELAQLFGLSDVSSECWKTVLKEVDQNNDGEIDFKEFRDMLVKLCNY
Chain of Plasmodium falciparum protein kinase 6 (PK6, PF3D7_1337100) (Q8IDW1 1-305): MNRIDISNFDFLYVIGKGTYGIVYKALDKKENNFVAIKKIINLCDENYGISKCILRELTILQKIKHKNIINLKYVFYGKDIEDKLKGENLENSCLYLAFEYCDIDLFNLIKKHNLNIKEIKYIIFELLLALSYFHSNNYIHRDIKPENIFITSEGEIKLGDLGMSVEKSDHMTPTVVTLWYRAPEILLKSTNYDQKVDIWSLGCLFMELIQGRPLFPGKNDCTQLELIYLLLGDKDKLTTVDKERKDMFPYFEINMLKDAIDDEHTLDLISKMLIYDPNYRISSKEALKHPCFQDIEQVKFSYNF
Chain of Calcium-dependent protein kinase 1 (Plasmodium falciparum (isolate 3D7)) (P62344 whole entry, looked up): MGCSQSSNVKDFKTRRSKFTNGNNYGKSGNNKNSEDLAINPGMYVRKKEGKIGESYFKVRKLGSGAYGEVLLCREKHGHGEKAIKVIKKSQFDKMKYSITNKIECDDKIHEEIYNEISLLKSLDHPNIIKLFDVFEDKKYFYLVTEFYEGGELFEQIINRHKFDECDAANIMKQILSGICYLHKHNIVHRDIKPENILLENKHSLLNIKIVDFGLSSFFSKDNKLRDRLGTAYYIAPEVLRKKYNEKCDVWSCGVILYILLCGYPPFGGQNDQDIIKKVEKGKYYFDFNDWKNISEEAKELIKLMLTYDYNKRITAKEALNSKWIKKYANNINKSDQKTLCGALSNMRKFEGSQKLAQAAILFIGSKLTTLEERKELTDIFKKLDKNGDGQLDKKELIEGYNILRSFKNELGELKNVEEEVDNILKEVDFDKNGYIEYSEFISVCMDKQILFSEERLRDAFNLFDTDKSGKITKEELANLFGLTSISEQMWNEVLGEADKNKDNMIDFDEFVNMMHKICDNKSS
Chain of L-lactate dehydrogenase (Plasmodium falciparum (isolate CDC / Honduras)) (Q27743 whole entry, looked up): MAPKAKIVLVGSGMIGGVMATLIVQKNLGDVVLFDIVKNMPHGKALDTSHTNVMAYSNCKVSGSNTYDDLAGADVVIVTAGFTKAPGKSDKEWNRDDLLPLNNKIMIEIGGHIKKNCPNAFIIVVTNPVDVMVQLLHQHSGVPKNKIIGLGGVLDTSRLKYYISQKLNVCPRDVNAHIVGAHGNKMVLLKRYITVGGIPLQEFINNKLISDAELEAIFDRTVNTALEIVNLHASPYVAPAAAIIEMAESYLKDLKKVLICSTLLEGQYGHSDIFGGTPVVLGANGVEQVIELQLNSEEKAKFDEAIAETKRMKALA
Chain of Protein kinase 7 (PK7), Plasmodium falciparum 3D7 (PF3D7_0213400) (Q7YTF7 1-343): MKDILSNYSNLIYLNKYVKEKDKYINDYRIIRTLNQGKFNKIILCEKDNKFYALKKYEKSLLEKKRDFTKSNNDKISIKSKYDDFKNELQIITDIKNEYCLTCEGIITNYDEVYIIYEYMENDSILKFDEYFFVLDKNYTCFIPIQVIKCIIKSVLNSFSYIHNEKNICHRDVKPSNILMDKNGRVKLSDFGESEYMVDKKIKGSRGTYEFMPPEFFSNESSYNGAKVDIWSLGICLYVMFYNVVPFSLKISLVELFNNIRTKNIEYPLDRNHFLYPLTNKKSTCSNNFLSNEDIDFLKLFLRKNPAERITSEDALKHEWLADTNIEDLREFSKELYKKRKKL

What is called inhibition is the drop in the measured response relative to a control, in per cent. On to `Cc1ccc(NCC(=O)Nc2ccc(F)c(Cl)c2)cc1S(=O)(=O)N1CCOCC1`, for which the growth inhibition in assay [1] was 97% (active); in assay [4], 98% (active). For the same molecule, the results for the inhibition in assay [2] and in assay [3] were 2% and 0%, respectively. The outcome in assay [5], in assay [6], in assay [7] and in assay [8] was inactive.
Take `Cc1ccc(C(=O)N2CCN(Cc3nccs3)CC2)cc1`: the growth inhibition in assay [1] was -2%; in assay [4] it was 86% (active). For the same molecule, the inhibition was -6% in assay [2] and 0% in assay [3]. The outcome in assay [5], in assay [6], in assay [7] and in assay [8] was inactive.
Consider `O=C(Nc1cc(Cl)cc(Cl)c1)c1cnn(-c2ccc(F)cc2)c1C1CCNCC1`, for which the growth inhibition in assay [1] is -1%; in assay [4], 90% (active). Besides, the inhibition in assay [2] was 13%; in assay [3], -2%. In addition, the outcome in assay [5], in assay [6], in assay [7] and in assay [8] was inactive.
`N=C(N)c1cc(Cl)cc(NC(=O)Nc2cc(Cl)cc(C(=N)N)c2)c1`: the growth inhibition in assay [1] and in assay [4] was 92% (active) each time. Moreover, the inhibition in assay [2] is 4%; in assay [3], -7%. Moreover, the outcome in assay [5], in assay [6], in assay [7] and in assay [8] was inactive.
For `COc1ccc(-c2cnc3ccc(NCc4ccc(S(N)(=O)=O)cc4)nn23)cn1`, the growth inhibition in assay [1] and in assay [4] was 98% (active) throughout. Also, the values for the inhibition in assay [2] and in assay [3] were 16% and 0%, respectively. The outcome in assay [5], in assay [6], in assay [7] and in assay [8] was inactive.
`Nc1cc(C(F)(F)F)ccc1Cl`: the results for the growth inhibition in assay [1] and in assay [4] were -1% and 97% (active), respectively. The inhibition in assay [2] was 8%; in assay [3] it was -1%. The outcome in assay [5], in assay [6], in assay [7] and in assay [8] was inactive.
`CCCCCCCCOc1ccc(N2C(N)=NC(N)=NC2(C)C)cc1`: the results for the growth inhibition in assay [1] and in assay [4] were -6% and 100% (active), respectively. The results for the inhibition in assay [2] and in assay [3] were 31% and -4%, respectively. Further, the result in assay [5], in assay [6], in assay [7] and in assay [8] was inactive.
For `Cc1cccc(CCNC(=O)c2cc(Br)cc(N3CCN(c4ccncc4)CC3)c2)c1`, the growth inhibition in assay [1] was 53% (active); in assay [4], 96% (active). Besides, the inhibition in assay [2] was 48%; in assay [3], 0%. The outcome in assay [5], in assay [6], in assay [7] and in assay [8] was inactive.
For the molecule `O=C(Cn1c(CCc2cccc(F)c2F)nc(=O)c2ccccc21)N(CCN1CCCC1)Cc1ccc(-c2ccc(C(F)(F)F)cc2)cc1`, the growth inhibition in assay [1] was 37%; in assay [4], 101% (active). The inhibition in assay [2] was 63% (active); in assay [3], -1%. The outcome in assay [5], in assay [6], in assay [7] and in assay [8] was inactive.
As to `O=C(/C=C/c1ccccc1O)N1CCC(CCN2CCC(c3c[nH]c4ccccc34)CC2)CC1`, the growth inhibition in assay [1] was 15%; in assay [4] it was 100% (active). Moreover, the inhibition is 46% in assay [2] and -1% in assay [3]. Further, the outcome in assay [5], in assay [6], in assay [7] and in assay [8] was inactive.
Consider `Cc1cccc2[nH]c(-c3cccc(-c4cccc(NC(=O)Cc5cnc[nH]5)c4)c3)nc12`, for which the growth inhibition in assay [1] is 100% (active); in assay [4], 102% (active). Further, the inhibition was 32% in assay [2] and -4% in assay [3]. For the same molecule, the result in assay [5], in assay [6], in assay [7] and in assay [8] was inactive.
In the case of `CCN(CC)CCNC(=O)c1ccc(NC(=O)c2cc(-c3ccncc3)nc3ccccc23)cc1`, the growth inhibition was 2% in assay [1] and 97% (active) in assay [4]. Also, the inhibition in assay [2] was 1%; in assay [3] it was -3%. Further, the outcome in assay [5], in assay [6], in assay [7] and in assay [8] was inactive.
As for `O=C(Nc1ccc(SC(F)(F)F)cc1)Nc1ccnc2ccccc12`, the growth inhibition in assay [1] was 42%; in assay [4] it was 95% (active). For the same molecule, the inhibition in assay [2] was 26%; in assay [3], -2%. Besides, the outcome in assay [5], in assay [6], in assay [7] and in assay [8] was inactive.
As to `Cc1cccc(-c2cccc(CNc3nc(NCCc4ccc(O)cc4)nc(N4CCNCC4)n3)c2)c1`, the growth inhibition in assay [1] was -3%; in assay [4], 84% (active). Further, the results for the inhibition in assay [2] and in assay [3] were 50% (active) and 0%, respectively. Besides, the result in assay [5], in assay [6], in assay [7] and in assay [8] was inactive.
With `Fc1cccc(C=NNc2ccnc3ccc(C(F)(F)F)cc23)c1`, the growth inhibition in assay [1] was 97% (active); in assay [4], 100% (active). Further, the results for the inhibition in assay [2] and in assay [3] were -2% and -4%, respectively. The outcome in assay [5], in assay [6], in assay [7] and in assay [8] was inactive.
For the molecule `Nc1c(Cl)cc(C(O)CNCCCCCOCCCc2ccc(O)c3ncccc23)cc1Cl` (stereo not given), the values for the growth inhibition in assay [1] and in assay [4] were 12% and 90% (active), respectively. Besides, the inhibition in assay [2] was 65% (active); in assay [3], -4%. Further, the outcome in assay [5], in assay [6], in assay [7] and in assay [8] was inactive.
`O=C(/C=C/c1ccc(Cl)c(Cl)c1)NCCCCCN1CCC(C(=O)Nc2ccc(Cl)cc2)CC1`: the growth inhibition in assay [1] is -1%; in assay [4], 100% (active). Further, the inhibition in assay [2] is 42%; in assay [3], 8%. The outcome in assay [5], in assay [6], in assay [7] and in assay [8] was inactive.
Turning to `O=C(NCCc1ccccc1)N(Cc1cccc(-c2ccc(CNCCc3ccccc3)cc2)c1)C1CCN(Cc2ccccc2)CC1`, the values for the growth inhibition in assay [1] and in assay [4] were 91% (active) and 90% (active), respectively. The inhibition in assay [2] is 94% (active); in assay [3] it was -5%. Further, the outcome in assay [5], in assay [6], in assay [7] and in assay [8] was inactive.
`COc1ccc(Br)cc1/C=C/C(=O)Nc1ccc(C2CCN(C)CC2)cc1`: the growth inhibition was 61% (active) in assay [1] and 101% (active) in assay [4]. The inhibition in assay [2] is 11%; in assay [3], -3%. Also, the outcome in assay [5], in assay [6], in assay [7] and in assay [8] was inactive.
Regarding `COc1ccc(-c2ccc(NC(=O)c3cccc(Cl)c3)cc2)cc1CN1CCCN(C)CC1`, the results for the growth inhibition in assay [1] and in assay [4] were 50% (active) and 95% (active), respectively. Further, the inhibition in assay [2] is 48%; in assay [3] it was 8%. Moreover, the result in assay [5], in assay [6], in assay [7] and in assay [8] was inactive.
